Out of some 69,000 compounds screened, about 8,600 (12%) showed an effect of 50% or more. This excerpt belongs to a sample that is enriched for strong results.
These molecules were tested on Plasmodium berghei (assay: Screen against P. berghei liver stage (PbLuc), transformed with Luciferase, at 10uM). Details: tested at 10 uM.
Format: functional, HepG2

Row | Structure (SMILES) | INHIBITION
1 | COc1c(C2CCCN2Cc2nc(C)c(C)o2)c(C)nn1C (stereo not drawn) | 11.2%
2 | Cn1nc2c(cc1=O)CN(Cc1nc(-c3cccnc3)no1)CC2 | 13.3%
3 | CCOCCN1CCN(C(C)c2nc(C3CC3)no2)CC1 (stereo not drawn) | 0.55%
4 | COc1cccc(Cl)c1C(C(=O)O)N(C)Cc1nnc(C)o1 (stereo not drawn) | 52.2%
5 | CN(CCOc1ccc(Br)cc1)Cc1cscn1 | -62.6%
6 | O=c1[nH]c2cn(-c3cccc(F)c3)c(=O)n2n1Cc1ccccc1Cl | 20.6%
7 | Cc1ccnc(NC(=O)c2ccc(Cl)o2)c1 | 32.4%
8 | Cc1ccccc1N1CCN(c2ccncn2)C(C)C1 (stereo not drawn) | 63.2%
9 | CCc1cc(CN(C)C(=O)c2cnon2)on1 | -40.6%
10 | Cc1ccc(N2Cc3cnn(C)c3C(COCC3CC3)C2)nn1 (stereo not drawn) | 24.6%
11 | CC(C)Oc1cccc(F)c1C(C(=O)O)N(C)Cc1ccon1 (stereo not drawn) | 71.2%
12 | CCO[C@H]1CO[C@@]2(CCCN(S(=O)(=O)c3cccnc3)C2)C1 | 34.6%
13 | Cc1nn(CCNc2ncnc3c2NC(=O)CN3)c(C)c1Cl | 42.4%
14 | CCc1nc(C2CCCN2C(=O)c2ccc3c(c2)COC3)no1 (stereo not drawn) | 33.8%
15 | CC(C)CNC(=O)N1C[C@@H]2C[C@H](C(=O)NCc3ccccc3)[C@H](C1)O2 | -7.2%
16 | CC(C)NC(=O)c1ccc2nnc(C3CCN(C(=O)NC(C)C)C3)n2c1 (stereo not drawn) | 8.85%
17 | CC(C)[C@@H]1CN(c2ncc(F)cn2)C[C@H]1NC(=O)N(C)C | 23.4%

Row | Structure (SMILES) | INHIBITION
18 | Cc1noc(CCNC(=O)NCC(=O)NCc2ccccc2)n1 | -176%
19 | CN(C)c1cc(C2CCCN2C(=O)c2noc3c2CCCC3)ccn1 (stereo not drawn) | -13.2%
20 | O=C(NCCOc1ccc(Cl)cn1)Nc1ccccn1 | -34.8%
21 | CNc1cc(C)nc(C2CN(Cc3ccc(Cl)cn3)CCO2)c1 (stereo not drawn) | -35.8%
22 | COC(=O)c1cc(C(=O)N2CCCC(C)C2)n(-c2ccccc2)n1 (stereo not drawn) | 8.5%
23 | O=c1[nH]nc2c(S(=O)(=O)N3CCCCC3)cccn12 | 51%
24 | CSC(C)CCN1CCC(n2cc(C3CCCCC3)nn2)CC1 (stereo not drawn) | 67.7%
25 | Cc1cc(S(=O)(=O)N2CCCc3ccc(F)cc32)sc1C(=O)O | 26.8%
26 | CS(=O)(=O)N1CCOCC12CCN(Cc1ccc(F)cc1)CC2 | 57.3%
27 | O=C(c1ccc(F)c(F)c1)N1C[C@H]2CNC[C@H]2C1 | 5.04%
28 | COCC(=O)Nc1cc(Br)cnc1OCC(F)(F)F | 26%
29 | Cc1ccc(-c2nc(CN3CCOCC3)no2)cc1N1CCNC1=O | 30%
30 | Cc1ccc(CN2CCC(O)(Cn3nc(-c4cccs4)oc3=O)CC2)o1 | 14.6%
31 | Cc1cccc(CN2CCO[C@H]3[C@H](Oc4ccccn4)CC[C@@H]32)n1 | -49.6%
32 | Cc1cccc2c1OCCCC2NCc1nnc2n1CCCCC2 (stereo not drawn) | 86.8%
33 | Fc1cnc(N2CC[C@@H]3OC(COCc4cccnc4)CC[C@@H]32)nc1 (stereo partly drawn) | 37.8%

— ChEMBL document CHEMBL4513216, “Probing the Open Global Health Chemical Diversity Library for Multistage-Active Starting Points for Next-Generation Antimalarials” (ACS Infect Dis, 2020)
